Test results taken from PubChem BioAssay.
Values without a mark were called inactive. The source made the active and inactive calls. Cut-off read from the data, not from the text of the source, unless noted: active = inhibition above about 44%; inactive = the rest.

biological target: Nuclear receptor subfamily 5 group A member 2 (Homo sapiens) (UniProt O00482); assay: NR5A2 activity suppression in reporter cells – cell-based, luminescence, confirmation (AID 651613; in the data active = inhibition above about 42%;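 note: HEK293T cells co-transfected with LRH-1 and StAR promoter luciferase reporter; 0% = vehicle wells and 100% = parental cells lacking receptor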); conditions: cell-based LRH-1 luciferase reporter, inverse agonism; at 3.6 µM; hits give high values
Sequence (O00482 whole entry, looked up): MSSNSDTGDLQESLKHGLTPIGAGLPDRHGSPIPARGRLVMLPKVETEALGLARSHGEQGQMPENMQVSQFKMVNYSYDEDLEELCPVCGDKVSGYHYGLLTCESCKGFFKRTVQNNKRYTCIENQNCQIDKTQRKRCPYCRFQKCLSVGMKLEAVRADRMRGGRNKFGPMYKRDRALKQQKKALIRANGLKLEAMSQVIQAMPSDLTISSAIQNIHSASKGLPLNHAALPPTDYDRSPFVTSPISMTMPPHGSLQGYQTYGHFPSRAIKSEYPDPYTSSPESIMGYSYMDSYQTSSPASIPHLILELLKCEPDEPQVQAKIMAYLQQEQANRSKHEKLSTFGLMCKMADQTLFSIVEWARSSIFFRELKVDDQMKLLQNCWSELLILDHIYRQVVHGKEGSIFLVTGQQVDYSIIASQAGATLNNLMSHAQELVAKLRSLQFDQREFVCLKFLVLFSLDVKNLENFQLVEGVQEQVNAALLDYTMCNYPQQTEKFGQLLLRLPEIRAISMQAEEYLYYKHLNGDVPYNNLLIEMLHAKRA

Structure (SMILES)	inhibition
COc1ccc(NC(=O)CSc2nnc(-c3ccccn3)n2N)cc1Cl	48.5% (active)
CS(=O)(=O)N1Cc2cc(C(=O)NCC3CC3)nc(-c3cccc(-c4cccnc4)c3)c2[C@@H]1CCO	49.4% (active)
COc1ccc(NC(=O)CSC2=NCCN2)cc1	31.3%
c1ccc2c(c1)CC1(CCCC1)n1nnnc1-2	52.2% (active)
CCOc1ccc(CCNC(=O)COC(=O)c2cc([N+](=O)[O-])ccc2N2CCOCC2)cc1OCC	58.4% (active)
O=C(c1ccc(Oc2ccc(Cl)cc2)c([N+](=O)[O-])c1)N1CCCC1	33.5%
CN(C)c1cc[n+](Cc2c(Cl)cccc2Cl)cc1	73.2% (active)
COc1cc(OC)cc(-c2oc3cccnc3c2C#CCCO)c1	60.8% (active)
COc1ccc(OC)c(-n2c(-c3ccc(S(C)(=O)=O)cc3)cc(C=O)c2C)c1	48.2% (active)
COc1ccc(CN(C)C(=O)CCl)cc1	53.5% (active)
COc1cc2c(cc1OC)CN(C(=O)Cn1ccccc1=O)CC2	56.6% (active)
O=C(NCc1cccnc1)c1cccn2c(=O)c3sccc3nc12	34.3%
COc1ccc(-n2c(/C=C(\C)O)nc(=O)c3c(C)cc(C)nc32)cc1	51.8% (active)
CC[n+]1ccc(/C=C/c2ccc(N(C)C)cc2)c2ccccc21	110% (active)
CC(=O)Nc1ccc(NC(=O)CSc2ccc(-c3ccc(-n4ccnc4)cc3)nn2)cc1	52% (active)
O=C(CSc1nnc(Cc2cccs2)n1Cc1ccco1)Nc1ccc(Cl)cc1Cl	51.8% (active)
Clc1ccc(COc2cccc(CNCc3ccncc3)c2)cc1	62.4% (active)
COc1ccc(CCNC(=O)COC(=O)C2CC2C)cc1 (stereo not given)	47.1% (active)
COc1ccc(Br)cc1/C=C/C(=O)c1ccc(NC(C)=O)cc1	95% (active)
CCCc1nc(SCC(=O)c2ccc(F)cc2)c2ccccc2n1	46.9% (active)

Structure (SMILES)	inhibition
COc1ccccc1-c1nnc2sc(-c3ccc(N(C)C)cc3)nn12	31%
COc1ccc(CCNC(=O)CSc2nc3[nH]ncc3c(=O)n2-c2ccccc2Br)cc1OC	57.3% (active)
Oc1ccccc1-c1nc(NCC2CCCO2)c2ccccc2n1 (stereo not given)	66.2% (active)
CS/C(=C\[N+](=O)[O-])Nc1ccc(OC(F)(F)F)cc1	83.9% (active)
O=C(Nc1c(F)cccc1F)c1cnc(N2CCN(c3ccccn3)CC2)c2ccccc12	41%
CCCc1nnc(SCC(=O)Nc2ccc(OC)cc2)o1	42.6% (active)
CCCc1nc2cc(C)c(Br)c(C)n2c1Cc1ccc(OC)cc1C	48.3% (active)
CCCc1cc(=O)oc2c(C)c(OCC(=O)NC3CC(C)(C)NC(C)(C)C3)ccc12	53% (active)
CN1CC(=O)N(CC(=O)Nc2ccc(N3CCOCC3)cc2)C1=O	63.9% (active)
CS(=O)(=O)N1CCCC(c2nc(-c3ccc(S(=O)(=O)NCc4ccccc4)cc3)no2)C1 (stereo not given)	54.5% (active)
CCN1CCN(c2ccc(S(=O)(=O)N3CCCCC3)cc2NC(=O)/C=C/c2ccc([N+](=O)[O-])cc2)CC1	61.8% (active)
COc1ccc(-c2nnnn2-c2ccccc2OC)cc1	53.8% (active)
COc1cc2oc(-c3ccc(O)cc3)cc(=O)c2c(O)c1OC	35.9%
Cc1cc(OCC(=O)Nc2nccs2)c2c(C)c(C)c(=O)oc2c1	74.5% (active)
O=C(Cc1ccc(S(=O)(=O)N2CCCC2)s1)Nc1cccc([N+](=O)[O-])c1	51.3% (active)
NC(=O)COc1ccc2c3c(c(=O)oc2c1)CCCCC3	40.5%
CCOc1ccc(NC(=O)CSc2nc3[nH]ncc3c(=O)[nH]2)cc1	56.8% (active)
O=C1C(Cl)=C(N2CCOCC2)C(=O)N1c1ccc(Br)cc1	53.2% (active)
COc1cc(/C=N/NC(N)=S)ccc1OCC(=O)Nc1ccc(C)cc1	48.1% (active)
O=C(COC(=O)Cn1[nH]c(=O)c2ccccc2c1=O)NNC(=O)c1ccc(Br)cc1	32.1%

biological target: Steroidogenic factor 1 (Homo sapiens) (UniProt Q13285); assay: inverse agonism at SF1 nuclear receptor – cell-based, luminescence, high throughput, counter-screen for LRH-1 inverse agonist project (AID 651614); conditions: cell-based SF1 luciferase reporter, at 3.6 µM, hits give high values;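 note: cells cotransfected with StAR promoter reporter and SF1 expression vector; 0% = vehicle on cells with receptor and 100% = vehicle on cells lacking receptor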
Sequence (Q13285 whole entry, looked up): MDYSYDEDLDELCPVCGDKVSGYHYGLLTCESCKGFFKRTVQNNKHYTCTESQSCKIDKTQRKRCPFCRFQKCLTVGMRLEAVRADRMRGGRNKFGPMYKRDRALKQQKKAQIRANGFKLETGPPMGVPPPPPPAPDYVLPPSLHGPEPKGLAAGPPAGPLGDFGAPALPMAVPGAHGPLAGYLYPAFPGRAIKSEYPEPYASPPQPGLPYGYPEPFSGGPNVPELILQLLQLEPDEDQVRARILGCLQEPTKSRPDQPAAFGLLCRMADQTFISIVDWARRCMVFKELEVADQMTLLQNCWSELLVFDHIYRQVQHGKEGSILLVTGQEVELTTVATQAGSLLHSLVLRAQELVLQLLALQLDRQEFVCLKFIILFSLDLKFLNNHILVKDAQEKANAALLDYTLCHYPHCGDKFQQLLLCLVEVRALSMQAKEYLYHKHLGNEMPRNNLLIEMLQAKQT

Structure (SMILES)	inhibition
COc1ccc(NC(=O)CSc2nnc(-c3ccccn3)n2N)cc1Cl	49.4% (active)
CS(=O)(=O)N1Cc2cc(C(=O)NCC3CC3)nc(-c3cccc(-c4cccnc4)c3)c2[C@@H]1CCO	47.5% (active)
COc1ccc(NC(=O)CSC2=NCCN2)cc1	15.1%
c1ccc2c(c1)CC1(CCCC1)n1nnnc1-2	42.5%
CCOc1ccc(CCNC(=O)COC(=O)c2cc([N+](=O)[O-])ccc2N2CCOCC2)cc1OCC	56.6% (active)
O=C(c1ccc(Oc2ccc(Cl)cc2)c([N+](=O)[O-])c1)N1CCCC1	38%
CN(C)c1cc[n+](Cc2c(Cl)cccc2Cl)cc1	68.2% (active)
COc1cc(OC)cc(-c2oc3cccnc3c2C#CCCO)c1	54.2% (active)
COc1ccc(OC)c(-n2c(-c3ccc(S(C)(=O)=O)cc3)cc(C=O)c2C)c1	55.3% (active)
COc1ccc(CN(C)C(=O)CCl)cc1	52.9% (active)
COc1cc2c(cc1OC)CN(C(=O)Cn1ccccc1=O)CC2	57.1% (active)
O=C(NCc1cccnc1)c1cccn2c(=O)c3sccc3nc12	31.3%
COc1ccc(-n2c(/C=C(\C)O)nc(=O)c3c(C)cc(C)nc32)cc1	37.2%
CC[n+]1ccc(/C=C/c2ccc(N(C)C)cc2)c2ccccc21	94.1% (active)
CC(=O)Nc1ccc(NC(=O)CSc2ccc(-c3ccc(-n4ccnc4)cc3)nn2)cc1	53% (active)
O=C(CSc1nnc(Cc2cccs2)n1Cc1ccco1)Nc1ccc(Cl)cc1Cl	47.5% (active)
Clc1ccc(COc2cccc(CNCc3ccncc3)c2)cc1	57.7% (active)
COc1ccc(CCNC(=O)COC(=O)C2CC2C)cc1 (stereo not given)	48.6% (active)
COc1ccc(Br)cc1/C=C/C(=O)c1ccc(NC(C)=O)cc1	94.5% (active)
CCCc1nc(SCC(=O)c2ccc(F)cc2)c2ccccc2n1	55.7% (active)

Structure (SMILES)	inhibition
COc1ccccc1-c1nnc2sc(-c3ccc(N(C)C)cc3)nn12	57.1% (active)
COc1ccc(CCNC(=O)CSc2nc3[nH]ncc3c(=O)n2-c2ccccc2Br)cc1OC	43.1% (active)
Oc1ccccc1-c1nc(NCC2CCCO2)c2ccccc2n1 (stereo not given)	58% (active)
CS/C(=C\[N+](=O)[O-])Nc1ccc(OC(F)(F)F)cc1	84.6% (active)
O=C(Nc1c(F)cccc1F)c1cnc(N2CCN(c3ccccn3)CC2)c2ccccc12	35.2%
CCCc1nnc(SCC(=O)Nc2ccc(OC)cc2)o1	45% (active)
CCCc1nc2cc(C)c(Br)c(C)n2c1Cc1ccc(OC)cc1C	45.3% (active)
CCCc1cc(=O)oc2c(C)c(OCC(=O)NC3CC(C)(C)NC(C)(C)C3)ccc12	59% (active)
CN1CC(=O)N(CC(=O)Nc2ccc(N3CCOCC3)cc2)C1=O	65.2% (active)
CS(=O)(=O)N1CCCC(c2nc(-c3ccc(S(=O)(=O)NCc4ccccc4)cc3)no2)C1 (stereo not given)	52.7% (active)
CCN1CCN(c2ccc(S(=O)(=O)N3CCCCC3)cc2NC(=O)/C=C/c2ccc([N+](=O)[O-])cc2)CC1	49.4% (active)
COc1ccc(-c2nnnn2-c2ccccc2OC)cc1	54.3% (active)
COc1cc2oc(-c3ccc(O)cc3)cc(=O)c2c(O)c1OC	32.8%
Cc1cc(OCC(=O)Nc2nccs2)c2c(C)c(C)c(=O)oc2c1	66.2% (active)
O=C(Cc1ccc(S(=O)(=O)N2CCCC2)s1)Nc1cccc([N+](=O)[O-])c1	46.5% (active)
NC(=O)COc1ccc2c3c(c(=O)oc2c1)CCCCC3	41.6%
CCOc1ccc(NC(=O)CSc2nc3[nH]ncc3c(=O)[nH]2)cc1	43.5% (active)
O=C1C(Cl)=C(N2CCOCC2)C(=O)N1c1ccc(Br)cc1	50.8% (active)
COc1cc(/C=N/NC(N)=S)ccc1OCC(=O)Nc1ccc(C)cc1	60% (active)
O=C(COC(=O)Cn1[nH]c(=O)c2ccccc2c1=O)NNC(=O)c1ccc(Br)cc1	35.8%
